# High-throughput results from PubChem.
# CBFb RUNX1 block – qHTS Assay for Compounds Blocking the Interaction Between CBF-beta and RUNX1 for the Treatment of Acute Myeloid Leukemia; Runt-related transcription factor 1 (Homo sapiens) + Core-binding factor subunit beta …; AlphaScreen CBFb-His/RUNX1-biotin binding, biochemical; Potency, µM (doses to about 59.8 µM), for inactives: at the highest dose activity, negative = inhibition, actives largely listed as inhibitors; 230,000 tested, under 10 active; AID 1477, 2009; note: % of control where 0% means no effect
#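 Compounds were screened at multiple concentrations against a preformed CBF-beta(His)/RUNX1(biotin) complex (30 nM of each) for 15 min at room temperature, followed by 90 min with nickel and streptavidin beads and AlphaScreen reading.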
# HTT aggregate – qHTS Multiplex Assay to Identify Dual Action Probes in a Cell Model of Huntington: Aggregate Formation (GFP) | Potency, µM (doses to about 46.1 µM), without a hit: at the highest dose activity change, negative = inhibition, most hits filed as inhibitors | PC12 HttQ103-GFP aggregates, Acumen cytometry, 40 h | 1.1% of 220,000 active | AID 1688, 2009; note: potency is the fitted concentration of half-maximal effect; % is set by controls: 0 for no effect and ±100 for the full control effect; nearly all actives have a fitted effect of over 60% in size
#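 Inducible Q103 Huntingtin exon 1–GFP PC12 line, 1500 cells/well in phenol red free DMEM with 5% equine and 5% calf serum. Tebufenozide 100 nM induced expression; compounds titrated; aggregates quantified by cytometry.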
# JMJD2E inh – qHTS Assay for Inhibitors of Human Jumonji Domain Containing 2E (JMJD2E); Potency, µM (top dose mostly 57.1 µM), for the others: at the highest dose activity change, negative = inhibition, most hits filed as inhibitors; 1.6% of 230,000 active; Lysine-specific demethylase 4E (Homo sapiens), B2RXH2; JMJD2E catalytic domain, FDH-coupled NADH fluorescence (FDH is formaldehyde dehydrogenase);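 note: potency is the fitted concentration of half-maximal effect; 0% = wells with enzyme and -100% = buffer wells without enzyme; nearly all actives have a fitted effect of over 50% in size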
# Target sequence (B2RXH2 1-337 limits assumed): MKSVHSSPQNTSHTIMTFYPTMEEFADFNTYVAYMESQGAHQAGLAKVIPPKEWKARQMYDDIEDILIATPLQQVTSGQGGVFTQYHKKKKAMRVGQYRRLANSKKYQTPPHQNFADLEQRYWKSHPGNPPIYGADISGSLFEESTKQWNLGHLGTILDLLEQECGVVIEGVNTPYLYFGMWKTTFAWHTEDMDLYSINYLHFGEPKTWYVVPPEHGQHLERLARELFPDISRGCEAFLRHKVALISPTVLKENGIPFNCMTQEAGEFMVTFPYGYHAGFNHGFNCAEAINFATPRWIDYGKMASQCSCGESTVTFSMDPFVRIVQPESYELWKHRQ
# HPGD block – qHTS Assay for Inhibitors of HPGD (15-Hydroxyprostaglandin Dehydrogenase) | Potency, µM, for inactives: at the highest dose activity change, negative = inhibition, actives largely listed as inhibitors | purified HPGD, NADH fluorescence kinetic, PGE2 substrate | 4.3% of 150,000 active; active = well fitted inhibition curve with a large enough effect, not every such curve was filed as active; inconclusive = small, poorly fitted or top-dose-only effect, or another doubt; inactive = no such curve, though single readings can be large or run the other way; note: potency is the fitted concentration of half-maximal effect; % is set by controls: 0 for no effect and ±100 for the full control effect
# Target sequence (P15428 whole entry, looked up): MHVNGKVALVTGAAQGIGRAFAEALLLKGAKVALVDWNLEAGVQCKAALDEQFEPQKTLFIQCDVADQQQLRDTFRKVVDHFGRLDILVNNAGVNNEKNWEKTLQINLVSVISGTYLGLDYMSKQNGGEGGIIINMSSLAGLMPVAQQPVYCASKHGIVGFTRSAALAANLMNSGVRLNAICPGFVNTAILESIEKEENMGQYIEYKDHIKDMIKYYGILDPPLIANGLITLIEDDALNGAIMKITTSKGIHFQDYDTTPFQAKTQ
#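 20 nM HPGD preincubated 15 min at room temperature with compound in 50 mM Tris-HCl pH 8, 0.01% Tween 20. Started with 1 mM NAD+ and 30 uM prostaglandin E2; NADH fluorescence (360/450 nm) read 5 times over 30-s intervals, last minus first.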
# HTT ATP protect – qHTS Multiplex Assay to Identify Dual Action Probes in a Cell Model of Huntington: Cytoprotection (ATP). PC12 HTT-Q103 induced, cytoprotection, ATP luminescence, 40 h. Potency, µM (series often up to 56.4 µM), for inactives: cytoprotection (ATP increase), hits mostly activators. 0.14% of 230,000 active. AID 1471, 2008; note: potency is the fitted concentration of half-maximal effect; % of control where 0% means no effect; nearly all actives have a fitted effect of over 45% in size
#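 Compounds added alongside 100 nM tebufenozide, which induces toxic Q103 huntingtin exon 1-GFP in stable PC12 cells; surviving cells quantified by luminescent ATP measurement. Medium: phenol red-free DMEM, 5% equine and 5% calf serum.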
# ALDH1A1 inh-1 – qHTS Assay for Inhibitors of Aldehyde Dehydrogenase 1 (ALDH1A1); Aldehyde dehydrogenase 1A1 (Homo sapiens), P00352; Purified ALDH1A1, NADH fluorescence, propionaldehyde substrate; Potency, µM (top dose mostly 75.3 µM), for the others: at the top dose activity, negative = inhibition, actives largely listed as inhibitors; 7.3% of 220,000 active; AID 1030, 2008; active = well fitted inhibition curve with a large enough effect, not every such curve was filed as active; inconclusive = small, poorly fitted or top-dose-only effect, or another doubt; inactive = no such curve, though single readings can be large or run the other way;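 note: potency is the fitted concentration of half-maximal effect; plate controls were no enzyme wells and a reference inhibitor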
# ALDH1A1 inh-2 – Inhibitors of Aldehyde Dehydrogenase 1 (ALDH1A1): Followup Confirmation and Counterscreen; Potency, µM (highest dose often 57.1 µM), for inactives: top-dose activity change, negative = inhibition, usual class: inhibitors; shares compounds with ALDH1A1 inh-1; AID 493210, 2011; purified ALDH1A1, NADH fluorescence, propionaldehyde/NAD+; 90% of 90 active; calls by dose curve
# The depositor's hits bear a star; ? = inconclusive; · = no result given; [ ] = another dose, or the depositor's remark. Only some compounds are listed: those with a hit (about 9.8% of all), similar ones and a draw of the others. Unless noted, calls come from the whole dose curve; as a rule, active = well fitted curve in the direction sought with a large enough effect; inconclusive = small, poorly fitted or top-dose-only effect, or another doubt; inactive = no such curve, though single readings can be large; an effect the other way counts as inactive or inconclusive.
SMILES,CBFb RUNX1 block,HTT aggregate,JMJD2E inh,HPGD block,HTT ATP protect,ALDH1A1 inh-1,ALDH1A1 inh-2
CCCN1C(=O)c2ccc(C(=O)Nc3cc(C)on3)cc2C1=O,10.8%,6.0%,-2.1%,-7.5%,1.7%[10 µM],0.398µM*,0.794µM*
O=C(O)[C@@H]1[C@@H](C(=O)Nc2ccccc2)[C@@H]2C=C[C@@H]1O2,·,·,·,-12.5%,5.4%[10 µM],-1.7%[13.5 µM],·
COc1ccc(C(=O)OCC(=O)N2C(C)CCCC2C)cc1[N+](=O)[O-] (stereo not given),7.9%,3.1%,-0.8%,·,-21.9%,?,·
COC(=O)c1ccc(Oc2nc3c(c(=O)n(C)c(=O)n3C)n2CCC(C)C)cc1,1.8%,-20.3%,1.7%,-18.2%,3.6%,0.0447µM*,0.1µM*
COc1ccc2c(=O)c3c(=O)n(-c4ccc(C)cc4)c(-c4ccccc4)nc3oc2c1,7.1%,-3.8%[9.22 µM],1.2%,·,-14.3%[10 µM],·,·
COc1ccccc1-n1c(SCC(=O)N2CCCCC2)nnc1-c1ccccc1O,-1.6%,24.9%,-14.1%,-13.7%,-14.5%[10 µM],?,·
COc1ccc(C)cc1NC(=O)CN1CCN(S(=O)(=O)c2ccc(Cl)cc2)CC1,4.8%,-2.5%,-5.0%,-10.4%,7.6%[1.9 µM],0.316µM*,0.141µM*
CC[C@H](C)[C@H](NC(=O)OCC1c2ccccc2-c2ccccc21)C(=O)O,7.7%[21.7 µM],·,4.7%,-2.6%,-45.1%[1.9 µM],0.447µM*,1µM*
COC(=O)c1ccc(C(/C=C/[C@@H](C)C(=O)NCCN2CCCC2)NC(=O)OCc2ccccc2)cc1 (stereo not given in full),8.6%,·,-3.0%,-7.6%,-2.8%,-7.3%,·
COc1cccc(O)c1O,·,·,7.94µM*,15.8µM*,·,0.447µM*,1.58µM*
CC(C)Oc1cccc(-n2c(CCc3c[nH]c4ccc(Br)cc34)nc3ccccc3c2=O)c1,-6.4%[21.7 µM],·,-8.4%,-18.2%,8.5%,-3.0%,·
COc1ccc(CNC(=O)C(c2ccco2)N(Cc2cccs2)C(=O)Cc2cccs2)cc1 (stereo not given),-1.1%,-28.4%,-8.1%,-24.0%,4.5%[10 µM],0.631µM*,1.26µM*
COC(=O)C1=C(C(=O)OC)[C@@H]2Nc3ccccc3[C@@]23C[C@@H](C(=O)OC)N(C(=O)CC(C)C)C3=N1,-1.4%[13.1 µM],·,0.4%[11.4 µM],-9.2%,-16.8%[10 µM],-4.8%[13.5 µM],·
CCN(CC(=O)NCc1ccc(F)cc1)C(=O)/C=C/c1ccco1,3.5%,-9.6%,-8.6%,·,-65.9%,?,·
O=C(N[C@@H](Cc1ccccc1)C(=O)CCl)OCc1ccccc1,11.4%,·,-11.8%,11.2µM*,-40.7%[1.9 µM],0.355µM*,0.251µM*
CC1(C)CC(=O)CC(C2(O)C(=O)N(Cc3ccccc3)c3ccccc32)O1 (stereo not given),-0.5%,-7.2%,-3.0%,-23.1%,-8.0%[10 µM],0.0631µM*,0.316µM*
CC(C)CN1C(=O)c2ccc(C(=O)Nc3nccs3)cc2C1=O,-7.3%,2.4%,1.9%,-18.8%,-4.3%,0.447µM*,0.316µM*
Cc1ccc(Sc2nc3c(c(=O)[nH]c(=O)n3C)n2CCc2ccccc2)cc1,4.0%,-7.1%,8.6%,-13.8%,15.6%[10 µM],0.631µM*,0.891µM*
Cc1cc(NC(=O)c2noc3c2CCc2ccccc2-3)no1,2.4%,-12.1%,-4.1%,-9.6%,-6.9%,4.3%,·
CCC(NC(=O)NCc1cccnc1)(C(F)(F)F)C(F)(F)F,4.6%,11.3%,-1.6%,-2.7%,4.8%,14.9%,·
CCCN1C(=O)c2ccc(C(=O)Nc3nccs3)cc2C1=O,?,-15.1%,5.6%,0.3%,-2.9%,0.282µM*,0.398µM*
